Screening data deposited in PubChem BioAssay by The Scripps Research Institute Molecular Screening Center.
TEAD-YAP inh: TEAD-YAP interaction inhibition | HEK-TIYL cells, TEAD-Gal4/YAP UAS-luciferase luminescence | inhibition, % at 9.12 µM | 640,000 tested, 1.4% active; in the data active = inhibition above about 32%
MITF inh: blocks human microphthalmia-associated transcription factor | O75030 | AlphaScreen MITF homodimerization, bead proximity signal | inhibition, % at 2.6 µM | 650,000 tested, 0.91% active; in the data active = inhibition above about 50%
GPR151 ag: activates the human receptor GPR151; PathHunter beta-arrestin GPR151 cells, luminescence; activation, % at 11.2 µM; 650,000 tested, 1% active; AID 1508602; in the data active = activation above about 4.9%
Target sequence (Q8TDV0 whole entry, looked up): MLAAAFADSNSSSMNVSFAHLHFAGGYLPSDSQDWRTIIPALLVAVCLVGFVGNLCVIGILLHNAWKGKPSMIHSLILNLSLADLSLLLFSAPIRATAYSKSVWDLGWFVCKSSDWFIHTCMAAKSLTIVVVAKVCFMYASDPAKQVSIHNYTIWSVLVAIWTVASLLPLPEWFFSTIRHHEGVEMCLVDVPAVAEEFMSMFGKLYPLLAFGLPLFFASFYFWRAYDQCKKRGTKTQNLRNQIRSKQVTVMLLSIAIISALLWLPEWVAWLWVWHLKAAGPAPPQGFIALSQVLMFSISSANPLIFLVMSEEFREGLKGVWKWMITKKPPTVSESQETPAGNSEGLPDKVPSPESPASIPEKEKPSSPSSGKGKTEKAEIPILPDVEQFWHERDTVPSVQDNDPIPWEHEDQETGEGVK
FBW7 act: human FBW7 E3 ligase activation, primary screen | Q969H0 | AlphaScreen FBW7–phospho-cyclin E peptide binding, activator screen | normalized activity (activation), % at 26.1 µM | 650,000 tested, 0.13% active; in the data active = normalized activity above about 1.9%;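 also: purified mutant Fbw7 with reduced substrate affinity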
Numbers stand for hits; - = inactive. Most compounds without a hit are left out; they make up all but 3.5% or so of the library.

SMILES	TEAD-YAP inh	MITF inh	GPR151 ag	FBW7 act
COC(=O)C1CCN(c2ccc([N+](=O)[O-])cc2[N+](=O)[O-])CC1	-	-	-	-
CCOc1ccc(/C=N/NC(=O)c2ccccc2NC(=O)c2ccc(OC)cc2)cc1	55	-	-	-
Cc1cccc2cc(C#N)c(SCC(=O)N3CC(=O)Nc4ccccc43)nc12	53	-	-	-
COC(=O)c1c(C)oc2ccc(NS(=O)(=O)c3ccc(C)cc3C)cc12	46	-	-	-
COCCC1CCCCN1C(=O)c1ccc(-n2cc(NC(=O)COC)cn2)cc1 (stereo not drawn)	-	-	-	-
COCCNc1nc(-c2cc(OC)c(OC)c(OC)c2)nc2ccccc12	32	-	-	-
CCC(=O)NC(c1ccc(C(C)C)cc1)c1cc([N+](=O)[O-])c2cccnc2c1O (stereo not drawn)	-	-	-	-
Clc1ccc(-n2ncc3c(NC(c4ccccc4)c4ccccc4)ncnc32)cc1	-	-	-	-
CCCCCOc1ccc(CSCCN)cc1	65	-	-	-
O=C(O)c1ccccc1/C=N/Nc1nc2ccccc2s1	94	-	-	-
O=C(NNC(=O)c1cc([N+](=O)[O-])ccc1Cl)c1cccc(Br)c1	-	-	-	-
O=C1N=C(N2CCOCC2)S/C1=C/C=C/c1ccccc1	44.6	-	-	-
COc1cccc(CN2CCN(C(=O)c3cccc(Cl)c3)CC2)c1OC	-	-	-	-
COc1cc(Nc2nc(-c3ccc(C(N)=O)cc3)nc3c2ncn3-c2ccsc2)cc(OC)c1OC	53.9	-	-	-
C=CCn1c(SCC(=O)NCCCN2CCOCC2)nnc1-c1sc2ccccc2c1Cl	-	-	-	-
COc1c(C)cc(C(=O)C2CCCN(S(=O)(=O)c3ccsc3)C2)cc1C (stereo not drawn)	44.3	-	-	-
Nn1c2ccccc2n2cc(-c3ccc(Cl)cc3)nc12	56	-	-	-
Cc1cccc(N2C(N)=C(C#N)C(c3ccc4c(c3)OCO4)C3=C2CC(C)(C)CC3=O)c1 (stereo not drawn)	-	-	-	-
COc1ccc2c(c1)c(CC(=O)Nc1ccccn1)c(C)n2C(=O)c1ccc(Cl)cc1	37.3	-	-	-
NC(=O)c1ccc(-c2nc(NCCc3ccc(O)cc3)c3ncn(-c4ccsc4)c3n2)cc1	43.5	-	-	-
Cc1ccc(C2c3c(oc4ccc(C)cc4c3=O)C(=O)N2CCCN(C)C)cc1 (stereo not drawn)	-	-	-	-
CCOc1ccc(CC(=O)NC(C)c2nc(-c3cccnc3)n[nH]2)cc1 (stereo not drawn)	-	-	-	-
COc1ccc(NC(=O)C(C)Oc2ccc3oc(=O)cc(C)c3c2)cc1 (stereo not drawn)	-	-	-	-
COc1ccc2cc(CCNS(=O)(=O)c3ccccc3)c(=O)[nH]c2c1	-	-	-	-
O=C1/C(=C/c2cccnc2)SC(=S)N1Cc1cccnc1	32.9	-	-	-
SMILES	TEAD-YAP inh	MITF inh	GPR151 ag	FBW7 act
Cc1cc(OCC(=O)Nc2ccccc2C(C)C)ccc1Cl	-	-	-	-
CCOc1cc(C(=O)Nc2sccc2C(N)=O)cc(OCC)c1OCC	36.4	-	-	-
Cc1ccc2oc(-c3ccc(N4CCC(C)CC4)c([N+](=O)[O-])c3)nc2c1	93.1	-	-	-
COCCCNc1nc(CN2CCN(C3CCCCC3)C(=O)C2)nc2ccc(C)cc12	-	-	-	-
CC(C)n1cnc2c(NCc3nc4ccccc4[nH]3)nc(-c3ccc(C(=O)NC4CC4)cc3)nc21	78	-	-	-
COc1cc(/C=C2/C(=N)N3N=C(CC(C)C)SC3=NC2=O)ccc1OCc1ccccc1Cl	-	-	-	-
C/C(=N\NC(N)=O)c1ccc(O)c(O)c1O	-	85.9	-	-
CC(=O)NCCNCc1c(C(=O)N2CCc3ccccc3C2)nc2ccc(Cl)cn12	-	-	-	-
COc1ccc(S(=O)(=O)N2CCN(c3c(C)cccc3C)CC2)cc1	-	-	-	-
COc1cccc(C2=CC(c3ccccc3OC(F)F)n3ncnc3N2)c1 (stereo not drawn)	52	-	-	-
N#Cc1cccc(CN2C(=O)N(Cc3ccc(F)cc3)S(=O)(=O)c3ccccc32)c1	-	-	-	-
O=C1ON=C(c2ccccc2)/C1=C\c1ccccc1OCc1ccc(Cl)cc1	-	68	-	-
COc1ccccc1NC(=O)Cn1cnc2sc(C(=O)Nc3cccc(C(F)(F)F)c3)c(C)c2c1=O	-	-	-	-
CC(C)N(CCNC(=O)Cc1cn(-c2ccc(Nc3ccc4ncccc4c3)nn2)c2ccccc12)C(C)C	-	-	-	-
COCCNC(=O)/C(C#N)=C/c1cc(C)n(-c2ccccc2)c1C	65	-	-	-
OCCC1CCCCN1c1ccnc2c(-c3ccc(O)cc3)cnn12 (stereo not drawn)	93	-	-	-
CC(C)Oc1ccccc1/C=C1/SC(N2CCCC2)=NC1=O	38	-	-	-
CCc1ccc(C2NCCc3cc4c(cc32)OCCO4)cc1 (stereo not drawn)	-	-	-	-
CC(NC(=O)CCl)C1COc2ccccc2O1 (stereo not drawn)	36.7	-	-	-
CCc1cccc(NS(=O)(=O)c2ccc3c(c2)n(C)c(=O)n3C)c1	-	-	-	-
CC(=O)Nc1ccc(Nc2nc(-c3c(C)nc4sccn34)cs2)cc1	48.5	-	-	-
COc1ccc(C(=O)NC2CCC(NC(=O)c3ccc(OC)c(OC)c3)CC2)cc1OC (stereo not drawn)	-	-	-	-
C[C@@H]1CN(C(=O)Nc2cccc(Nc3nccc(-c4ccc(N5CCC(O)CC5)c(C#N)c4)n3)c2)C[C@H](C)O1	40	-	-	-
c1cc(Nc2nc(Nc3ccc4c(c3)OCO4)c3ncn(-c4ccsc4)c3n2)ncn1	-	-	-	10.5
CCNc1nc(C)cc(NCc2cccc(C(F)(F)F)c2)n1	-	-	-	-
SMILES	TEAD-YAP inh	MITF inh	GPR151 ag	FBW7 act
COC(=O)c1cccc(NC(=O)COc2ccc(C)cc2Br)c1	91	-	-	-
O=C(/C=C/c1ccco1)NC(=S)Nc1cccc(NC(=O)c2ccco2)c1	-	-	-	-
CCNc1nc(NCC)n2c(SCC(=O)c3ccc(OC)c(OC)c3)nnc2n1	-	69	-	-
CC(C)n1cnc2c(NCCc3ccc(O)cc3)nc(-c3ccc(C(=O)NC4CC4)cc3)nc21	-	-	-	-
COc1ccc(CC2(CCC(=O)N(C)CC3CCCCO3)CCC(=O)N2)cc1 (stereo not drawn)	-	-	-	-
COC(=O)c1ccc(C)c(NS(=O)(=O)c2ccc(Br)cc2)c1	45	-	-	-
CCN(CC)CCNc1c(CCC(C)C)c(C)c(C#N)c2nc3ccccc3n12	-	-	-	-
COCCCNc1nccn2c(-c3cccc(NC(C)=O)c3)cnc12	90	-	-	-
CC(C)(C)CN1CCN(Cc2cnc(-c3cccc4ccccc34)nc2)CC1CCO (stereo not drawn)	-	-	-	-
COc1ccc(NC(=O)CSc2nc3ccccc3o2)cc1OC	33	-	-	-
O=C(Nc1cccc(O)c1)c1ccc(Oc2ccccc2)cc1	92.9	-	-	-
c1ccc(-c2cc(N3CCc4ccccc4C3)nc(-c3ccccn3)n2)nc1	69	85	-	-
CCCCCC(=O)N/N=C/c1cccc([N+](=O)[O-])c1	-	-	-	-
